These results are taken from paper PMC8384837, “Expanding the binding specificity for RNA recognition by a PUF domain”.

Substitutions are numbered along the chain they refer to.

Common to all, as to test: yeast three-hybrid, YBZ-1, SC-Leu-His + 0.5 mM 3-AT, 4 days
Conditions in all cases: tags: N-Gal4 AD-HA kept; label: inside an RPR1-promoter hybrid RNA with tandem MS2 sites; ssRNA

In one test the target is PUM1 PUF domain R3-TFP (Homo sapiens, UniProt Q14671 828-1176, C935T;R936F;Q939P). In a few lines:
(§1)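 Pumilio-1 PUF domain libraries, randomized at the three base-contacting residues of each repeat, were co-expressed with matching RNA elements from a centromeric plasmid in strain YBZ-1, which carries a LexA–MS2 coat fusion and a HIS3 reporter. Transformants grew for four days on SC-Leu (input) or on SC-Leu-His + 0.5 mM 3-AT (selection), and the repeat regions were PCR-amplified and Illumina-sequenced. The interaction score is the log change in variant frequency from input to selection. That logarithm is base 2, with a pseudocount of 1 where a variant was absent.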

In another test the target is PUM1 PUF domain R3-RQV (Homo sapiens, UniProt Q14671 828-1176, C935R;R936Q;Q939V). Summed up: as §1
A further test addresses T1, PUM1 PUF domain R6-GHR (Homo sapiens, UniProt Q14671 828-1176, N1043G;Y1044H;Q1047R).
T1 sequence: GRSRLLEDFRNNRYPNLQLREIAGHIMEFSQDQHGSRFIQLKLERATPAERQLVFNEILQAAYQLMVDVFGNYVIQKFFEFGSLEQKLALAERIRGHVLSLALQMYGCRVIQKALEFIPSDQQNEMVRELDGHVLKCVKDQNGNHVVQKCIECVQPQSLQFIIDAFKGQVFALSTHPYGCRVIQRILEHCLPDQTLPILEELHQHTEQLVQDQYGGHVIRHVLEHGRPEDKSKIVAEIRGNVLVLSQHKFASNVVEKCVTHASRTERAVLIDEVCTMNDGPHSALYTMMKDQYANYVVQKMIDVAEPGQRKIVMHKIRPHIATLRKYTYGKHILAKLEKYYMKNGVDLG
Summed up:
as §1

Another test has as its target PUM1 PUF domain R8-RRK (Homo sapiens, UniProt Q14671 828-1176, N1122R;Y1123R;Q1126K). In a few lines: as §1
The target of the next test is PUM1 PUF domain R4-GPA (Homo sapiens, UniProt Q14671 828-1176, N971G;H972P;Q975A). Summed up:
as §1

For a further test, the target named is PUM1 PUF domain R4-PYG (Homo sapiens, UniProt Q14671 828-1176, N971P;H972Y;Q975G). Summed up:
as §1

A further test addresses PUM1 PUF domain R4-CMG (Homo sapiens, UniProt Q14671 828-1176, N971C;H972M;Q975G). In a few lines:
as §1

Another test has as its target T2, PUM1 PUF domain R6-CYQ (Homo sapiens, UniProt Q14671 828-1176, N1043C).
T2 sequence: T1 sequence with G216C, H217Y, R220Q
Summed up:
as §1

For another test, the target named is PUM1 PUF domain R5-TNG (Homo sapiens, UniProt Q14671 828-1176, C1007T;R1008N;Q1011G). In a few lines: as §1
Another test deals with PUM1 PUF domain R5-RKN (Homo sapiens, UniProt Q14671 828-1176, C1007R;R1008K;Q1011N). In a few lines: as §1

On to “GGCUAGAACUAGUGGAUCCCCCGGCGCCCGGCGGCUCGAGCCCGGGUAAGUGUAAUUAGUCUGCAUGCCGCCGGGCGCCAUGCCUGCAGGUCGACUCUAGAAAACAUG”, for which the binding signal is 3.79 log2 enrichment (interaction score) with PUM1 PUF domain R3-TFP and 4.16 log2 enrichment (interaction score) in the test with PUM1 PUF domain R3-RQV.
Regarding “GGCUAGAACUAGUGGAUCCCCCGGCGCCCGGCGGCUCGAGCCCGGGUAAGUGUAAAUAGUCUGCAUGCCGCCGGGCGCCAUGCCUGCAGGUCGACUCUAGAAAACAUG”, the binding signal with PUM1 PUF domain R3-TFP was 4.82 log2 enrichment (interaction score); in the test with PUM1 PUF domain R6-GHR, 3.81 log2 enrichment (interaction score); in the test with PUM1 PUF domain R8-RRK, 4.75 log2 enrichment (interaction score); with PUM1 PUF domain R4-GPA it was 3.16 log2 enrichment (interaction score); with PUM1 PUF domain R4-PYG, 5.58 log2 enrichment (interaction score); with PUM1 PUF domain R4-CMG, 3.4 log2 enrichment (interaction score).
“GGCUAGAACUAGUGGAUCCCCCGGCGCCCGGCGGCUCGAGCCCGGGUAAGCGUAAAUAGUCUGCAUGCCGCCGGGCGCCAUGCCUGCAGGUCGACUCUAGAAAACAUG”: the binding signal with PUM1 PUF domain R8-RRK is 5.29 log2 enrichment (interaction score).
On to “GGCUAGAACUAGUGGAUCCCCCGGCGCCCGGCGGCUCGAGCCCGGGUAAGUGCAAAUAGUCUGCAUGCCGCCGGGCGCCAUGCCUGCAGGUCGACUCUAGAAAACAUG”, for which, in the test with PUM1 PUF domain R6-GHR, the binding signal was 2.2 log2 enrichment (interaction score).
Take “GGCUAGAACUAGUGGAUCCCCCGGCGCCCGGCGGCUCGAGCCCGGGUAAGUGAAAAUAGUCUGCAUGCCGCCGGGCGCCAUGCCUGCAGGUCGACUCUAGAAAACAUG”: the binding signal in the test with PUM1 PUF domain R6-CYQ was 6 log2 enrichment (interaction score).
On to “GGCUAGAACUAGUGGAUCCCCCGGCGCCCGGCGGCUCGAGCCCGGGUAAGUGUACAUAGUCUGCAUGCCGCCGGGCGCCAUGCCUGCAGGUCGACUCUAGAAAACAUG”, for which the binding signal in the test with PUM1 PUF domain R4-GPA was 2.05 log2 enrichment (interaction score); in the test with PUM1 PUF domain R4-PYG, 6.89 log2 enrichment (interaction score); with PUM1 PUF domain R4-CMG, 2.47 log2 enrichment (interaction score).
As for “GGCUAGAACUAGUGGAUCCCCCGGCGCCCGGCGGCUCGAGCCCGGGUAAGUGUUAAUAGUCUGCAUGCCGCCGGGCGCCAUGCCUGCAGGUCGACUCUAGAAAACAUG”, the binding signal in the test with PUM1 PUF domain R5-TNG is 3.75 log2 enrichment (interaction score).
In the case of “GGCUAGAACUAGUGGAUCCCCCGGCGCCCGGCGGCUCGAGCCCGGGUAAGUGUAUAUAGUCUGCAUGCCGCCGGGCGCCAUGCCUGCAGGUCGACUCUAGAAAACAUG”, the binding signal in the test with PUM1 PUF domain R4-GPA is 1.91 log2 enrichment (interaction score); with PUM1 PUF domain R4-PYG, 7.83 log2 enrichment (interaction score).
Turning to “GGCUAGAACUAGUGGAUCCCCCGGCGCCCGGCGGCUCGAGCCCGGGUAAGUGUCAAUAGUCUGCAUGCCGCCGGGCGCCAUGCCUGCAGGUCGACUCUAGAAAACAUG”, the binding signal in the test with PUM1 PUF domain R5-RKN was 2.84 log2 enrichment (interaction score).
